{"source": "PubChem BioAssay (NCATS)", "note": "Results filed as inconclusive are left out. A number with no mark means an inactive call. Calls come from the whole dose curve; as a rule, active = well fitted inhibition curve with a large enough effect; inconclusive = small, poorly fitted or top-dose-only effect; inactive = flat fitted curve, though single readings scatter."}
{"tested_on": "CRL-7250", "assay": "Cytotoxic Profiling of Annotated Libraries Using Quantitative High-Throughput Screening (AID 1296008); note: % is set by controls: 0 for no effect and ±100 for the full control effect; nearly all actives have a fitted effect of over 60% in size", "settings": "Five cell lines viability, CellTiter-Glo ATP luminescence, 48-72 h; max response: active compounds read low", "summary_of_the_method": "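Cells exposed to compounds for 48 or 72 hr at 37 degrees Celsius. Viability read as ATP-coupled luminescence with CellTiter-Glo after 10 min at room temperature.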", "units": {"max response": "%"}}
{"molecule": "Cc1ccc(C(=O)N(CCCN)C(c2oc3cc(Cl)ccc3c(=O)c2Cc2ccccc2)C(C)C)cc1", "note": "(centres undefined)", "max response": -42.6}
{"molecule": "CC1(C)CCCC2(C)C1CC=C1C(=O)OC(O)C12O", "note": "(centres undefined)", "max response": -7.54}
{"molecule": "COC(=O)C1=CO[C@@H](O)C2C(CO)=CCC12", "note": "(some centres undefined)", "max response": -9.24}
{"molecule": "Cc1c2cc(c(C(=O)O)c1C)OC1OC(C(O)C(O)C1O)C(O)C(O)C1OC(O2)C(O)C(O)C1O", "note": "(centres undefined)", "max response": -20.3}
{"molecule": "C/C=C(/COC(=O)/C(C)=C/C)C(=O)OC(CC)c1ccc(OC)c(OC)c1", "note": "(centres undefined)", "max response": 3.89}
{"molecule": "Cc1noc(=O)c2ccc(NC(=O)C(O)(CC(C)(C)c3cccc4c3OCC4)C(F)(F)F)cc12", "note": "(centres undefined)", "max response": 3.52}
{"molecule": "CC1(C)CC[C@]2(C(=O)O[C@@H]3O[C@H](CO)[C@@H](O)[C@H](O)[C@H]3O)CC[C@]3(C)C(=CCC4[C@@]5(C)CC[C@H](O[C@@H]6O[C@H](C(=O)O)[C@@H](O)[C@H](O)[C@H]6O)[C@@](C)(CO)C5CC[C@]43C)C2C1", "note": "(some centres undefined)", "max response": 1.86}
{"molecule": "O=C1OCc2cc3cccc(O[C@@H]4O[C@H](CO)[C@@H](O)[C@H](O)[C@H]4O)c3c(O)c21", "max response": 3.34}
{"molecule": "CCOCc1nc2c(N)nc3ccccc3c2n1CC(C)(C)O", "max response": -6.16}
